Outcome and AC50 data for six compounds are collected here from PubChem BioAssay (EPA / NIEHS).

Active and inactive are the calls of the source. How the source made its calls: active means hit-call score of the fitted dose curve at least 0.9, where 1 is the maximum; inactive means score below 0.9.

Assay [1] in a line: BSK_CASM3C_SRB: Viability Assessment in the BioMAP Diversity Plus: CASM3C Assay (AID 2283050).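 Further: cells exposed to compound for 24 h.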 The note with it: primary human coronary artery smooth muscle cells.
Read-out in assay [2]: Thrombomodulin, THBD (gene 7056)
The assay is described as follows: BSK_CASM3C_Thrombomodulin: BioMAP Diversity Plus: CASM3C Assay for Thrombomodulin Biomarker Activity (AID 2283051).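 Further: thrombomodulin protein level measured by ELISA 24 h after dosing.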 The settings on record: primary human coronary artery smooth muscle cells; actives raise or lower the signal.

Read-out in assay [3]: Tissue Factor, F3 (gene 2152)
Briefly: BSK_CASM3C_TissueFactor: BioMAP Diversity Plus: CASM3C Assay for Tissue Factor Biomarker Activity (AID 2283052).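 Further: cell surface tissue factor protein level read by ELISA.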 The settings on record: primary human coronary artery smooth muscle cells; actives raise or lower the signal.

Read-out in assay [4]: Urokinase-type plasminogen activator receptor (uPAR), PLAUR (gene 5329)
Briefly: BSK_CASM3C_uPAR: BioMAP Diversity Plus: CASM3C Assay for Urokinase-type plasminogen activator receptor (uPAR) Biomarker Activity (AID 2283054).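 Further: cell-surface uPAR protein level quantified by ELISA.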 The settings on record: primary human coronary artery smooth muscle cells; actives raise or lower the signal.

Read-out in assay [5]: Vascular cell adhesion molecule 1 (VCAM1), VCAM1 (gene 7412)
Briefly: BSK_CASM3C_VCAM1: BioMAP Diversity Plus: CASM3C Assay for Vascular cell adhesion molecule 1 (VCAM1) Biomarker Activity (AID 2283055).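 Further: VCAM-1 protein level quantified by ELISA on the cells.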 The note with it: primary human coronary artery smooth muscle cells; actives raise or lower the signal.

Read-out in assay [6]: Collagen III, COL3A1 (gene 1281)
The assay is described as follows: BSK_hDFCGF_CollagenIII: BioMAP Diversity Plus: hDFCGF Assay for Collagen III Biomarker Activity (AID 2283056). The settings on record: primary human foreskin fibroblasts; actives raise or lower the signal. The essentials: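 Cells: human foreskin fibroblasts, primary. Dosing followed by 24 h incubation, then ELISA for collagen III. Both increases and decreases scored relative to DMSO.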

Read-out in assay [7]: Epidermal growth factor receptor (EGFR), EGFR (gene 1956)
The assay is described as follows: BSK_hDFCGF_EGFR: BioMAP Diversity Plus: hDFCGF Assay for Epidermal growth factor receptor (EGFR) Biomarker Activity (AID 2283057). The settings on record: primary human foreskin fibroblasts; actives raise or lower the signal. In outline: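 hDFCGF system, primary human foreskin fibroblasts; compound 24 h; EGFR measured by ELISA; DMSO = negative control/baseline; bidirectional fitting.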

Read-out in assay [8]: Interleukin-8 (IL8), CXCL8 (gene 3576)
The assay is described as follows: BSK_hDFCGF_IL8: BioMAP Diversity Plus: hDFCGF Assay for Interleukin-8 (IL8) Biomarker Activity (AID 2283058). The settings on record: primary human foreskin fibroblasts; actives raise or lower the signal. In outline:
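IL-8 levels from compound-treated primary human fibroblasts were read by ELISA at 24 h, with DMSO serving as baseline for bidirectional fitting.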

The nature of assay [9]: BSK_hDFCGF_Proliferation: Cell Proliferation Assessment in the BioMAP Diversity Plus: hDFCGF Assay (AID 2283059).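 Further: curves fitted for both rise and fall of signal versus DMSO baseline.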 The note with it: primary human foreskin fibroblasts. In outline: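 Steps: dose primary human dermal fibroblasts (foreskin); […] fix in 10% TCA; stain with 0.1% SRB; read 560 nm; fit gain or loss of signal against DMSO.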
Read-out in assay [10]: Macrophage colony-stimulating factor (MCSF), CSF1 (gene 1435)
The assay is described as follows: BSK_hDFCGF_MCSF: BioMAP Diversity Plus: hDFCGF Assay for Macrophage colony-stimulating factor (MCSF) Biomarker Activity (AID 2283060). The settings on record: primary human foreskin fibroblasts; actives raise or lower the signal. In outline:
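M-CSF levels, determined by ELISA, are taken at 24 h after dosing human skin fibroblasts. Responses in either direction are fitted with DMSO serving as the baseline.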

The nature of assay [11]: BSK_hDFCGF_SRB: Viability Assessment in the BioMAP Diversity Plus: hDFCGF Assay (AID 2283061).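 Further: cells exposed to compound for 24 h before the read.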 The settings on record: primary human foreskin fibroblasts. In outline:
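Cells were dosed with test chemical, cultured 24 h, fixed with 10% TCA, then stained with 0.1% SRB and read at 560 nm. The fibroblasts were human foreskin primary cells, and DMSO served as baseline.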

Read-out in assay [12]: TIMP metallopeptidase inhibitor 1 (TIMP1), TIMP1 (gene 7076)
Briefly: BSK_hDFCGF_TIMP1: BioMAP Diversity Plus: hDFCGF Assay for TIMP metallopeptidase inhibitor 1 (TIMP1) Biomarker Activity (AID 2283062). The settings on record: primary human foreskin fibroblasts; actives raise or lower the signal. The essentials:
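Fibroblasts from human foreskin are treated with test chemical and harvested at 24 h. TIMP-1 is quantified by ELISA, and gain or loss of signal is scored against DMSO.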

Read-out in assay [13]: Monokine induced gamma interferon (MIG), CXCL9 (gene 4283)
The assay is described as follows: BSK_hDFCGF_MIG: BioMAP Diversity Plus: hDFCGF Assay for Monokine induced gamma interferon (MIG) Biomarker Activity (AID 2283063). The note with it: primary human foreskin fibroblasts; actives raise or lower the signal. In outline: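 MIG signal, determined by ELISA, reflects 24 h chemical exposure of human skin primary fibroblasts. DMSO serves as negative control and baseline.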

Read-out in assay [14]: Matrix Metallopeptidase 1 (MMP1), MMP1 (gene 4312)
The assay is described as follows: BSK_hDFCGF_MMP1: BioMAP Diversity Plus: hDFCGF Assay for Matrix Metallopeptidase 1 (MMP1) Biomarker Activity (AID 2283064). The note with it: primary human foreskin fibroblasts; actives raise or lower the signal. The essentials:
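Primary human foreskin fibroblasts exposed to chemicals for 24 h; MMP1 measured by ELISA. Cytotoxicity tracked by SRB staining in parallel cultures; bidirectional fit relative to DMSO.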

Read-out in assay [15]: Vascular cell adhesion molecule 1 (VCAM1), VCAM1 (gene 7412)
Briefly: BSK_hDFCGF_VCAM1: BioMAP Diversity Plus: hDFCGF Assay for Vascular cell adhesion molecule 1 (VCAM1) Biomarker Activity (AID 2283065).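 On AC50: VCAM-1 protein level quantified by ELISA after 24 h chemical exposure.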 The settings on record: primary human foreskin fibroblasts; actives raise or lower the signal. In outline:
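Cells are dosed, cultured for 24 h, then VCAM-1 is quantified by ELISA; signal increases and decreases are both fitted relative to DMSO.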

Read-out in assay [16]: Interferon-gamma inducible Protein 10 (IP10), CXCL10 (gene 3627)
Briefly: BSK_KF3CT_IP10: BioMAP Diversity Plus: KF3CT Assay for Interferon-gamma inducible Protein 10 (IP10) Biomarker Activity (AID 2283068). The settings on record: primary human keratinocytes with fibroblasts; actives raise or lower the signal. In outline: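 KF3CT co-culture (keratinocytes + foreskin fibroblasts), 24 h compound, IP-10 by ELISA; bidirectional fit vs DMSO baseline.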

Assay [17] in a line: BSK_KF3CT_SRB: Viability Assessment in the BioMAP Diversity Plus: KF3CT Assay (AID 2283069).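 Further: total protein by sulforhodamine B staining as a cytotoxicity measure; fitted for both signal gain and loss against DMSO baseline.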 The note with it: primary human keratinocytes with fibroblasts. In outline: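 Human keratinocyte and foreskin fibroblast co-culture exposed to chemical for 24 h. Total protein measured in parallel cultures by 0.1% sulforhodamine B staining after 10% TCA fixation, read at 560 nm; bidirectional fit relative to DMSO.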

Read-out in assay [18]: Intercellular Adhesion Molecule 1 (ICAM1), ICAM1 (gene 3383)
Briefly: BSK_KF3CT_ICAM1: BioMAP Diversity Plus: KF3CT Assay for Intercellular Adhesion Molecule 1 (ICAM1) Biomarker Activity (AID 2283067). The note with it: primary human keratinocytes with fibroblasts; actives raise or lower the signal. In outline:
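Dose the keratinocyte/fibroblast co-culture, wait 24 h, measure ICAM-1 by ELISA, then fit increases or decreases against DMSO. Cytotoxicity is checked in parallel cultures by SRB total-protein staining.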

Read-out in assay [19]: Plasminogen activator inhibitor-1 (PAI1), SERPINE1 (gene 5054)
Briefly: BSK_hDFCGF_PAI1: BioMAP Diversity Plus: hDFCGF Assay for Plasminogen activator inhibitor-1 (PAI1) Biomarker Activity (AID 2283066). The note with it: primary human foreskin fibroblasts; actives raise or lower the signal. The essentials: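 Primary dermal fibroblasts (human foreskin), hDFCGF system; compound 24 h; PAI-1 by ELISA; bidirectional fit vs DMSO control.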

By AC50 is commonly meant the midpoint of the concentration-response curve, whichever way the signal moves.

As for `CNC(=O)Oc1ccccc1OC(C)C`, the outcome in assay [1], in assay [2], in assay [3], in [4], in assay [5] and in assay [6] was inactive. Moreover, the result in assay [7], in assay [8], in [9], in [10], in [11] and in assay [12] was inactive. Further, the outcome in assay [13], in assay [15], in assay [16] and in [17] was inactive. The AC50 in assay [14] is 2.38 µM (active).

For the compound `O=S1OCC2C(CO1)C1(Cl)C(Cl)=C(Cl)C2(Cl)C1(Cl)Cl` (centres undefined), the concentration at half-maximal activity (AC50) in assay [1] is 32.4 µM (active); in [2], 14.3 µM (active); in [4] it was 36.6 µM (active); in assay [5], 25.8 µM (active); in assay [6] it was 22.5 µM (active); in [8], 33.8 µM (active). The half-maximal activity concentration (AC50) in assay [9] is 23.2 µM (active); in assay [10], 24.2 µM (active); in assay [11], 26.7 µM (active); in assay [12] it was 32 µM (active); in [13], 37.6 µM (active); in assay [14] it was 36.7 µM (active). For the same compound, the AC50 is 33.5 µM (active) in [15], 31.9 µM (active) in assay [18], 29.9 µM (active) in assay [16] and 29.5 µM (active) in [17]. Also, the result in assay [3] and in assay [7] was inactive.

Regarding `COP(=S)(OC)Oc1ccc([N+](=O)[O-])cc1`, the result in [1], in assay [2], in assay [3], in [4], in [5] and in assay [7] was inactive. The result in [8], in [9], in assay [11], in assay [13], in assay [14] and in assay [15] was inactive. Also, the outcome in assay [18] and in assay [17] was inactive. Besides, the AC50 in assay [6] is 16.6 µM (active); in assay [10], 11.1 µM (active); in assay [12], 5.75 µM (active); in assay [16], 9.18 µM (active).

For `O=C(NC(=O)c1c(F)cccc1F)Nc1ccc(OC(F)(F)C(F)OC(F)(F)F)c(Cl)c1` (centres undefined), the result in assay [1], in [2], in [3], in [4], in [5] and in [6] was inactive. The result in assay [7], in assay [8], in [9], in assay [10], in [11] and in assay [12] was inactive. Also, the result in [13], in assay [14], in [15], in assay [16] and in assay [17] was inactive.

`N#Cc1c(Cl)c(Cl)c(Cl)c(C#N)c1Cl`: the AC50 in assay [1] was 2 µM (active); in assay [4], 5.03 µM (active); in [5], 1.62 µM (active); in assay [6], 0.148 µM (active); in [8], 1.1 µM (active); in [9] it was 0.148 µM (active). Moreover, the AC50 is 1.11 µM (active) in assay [10]; 0.148 µM (active) in [11]; 2.58 µM (active) in assay [12]; 0.148 µM (active) in assay [13]; 0.986 µM (active) in assay [14]; 1.08 µM (active) in assay [15]. Further, the concentration at half-maximal activity (AC50) is 0.585 µM (active) in assay [16] and 1.49 µM (active) in assay [17]. The outcome in [2] and in assay [7] was inactive.

As to `COc1cc(OC)nc(NC(=O)NS(=O)(=O)c2cc(NC=O)ccc2C(=O)N(C)C)n1`, the result in assay [1], in assay [2], in assay [3], in [4], in assay [5] and in assay [6] was inactive. Further, the outcome in assay [7], in assay [8], in [9], in [10], in [11] and in [12] was inactive. For the same compound, the result in [13], in assay [14], in assay [15], in [19], in assay [16] and in [17] was inactive.
